# Screening results as filed in PubChem BioAssay.
# NTMT1 inh: NTMT1 methyltransferase inhibition; NTMT1 MTase-Glo SAH luminescence, purified enzyme; Potency, µM (titrated, usually from 114 µM), actives largely listed as inhibitors; hit rate 2.5% among 59,000; Q9BV86; AID 1645870; also: nearly all actives have a fitted effect of over 65% in size
# Target sequence (Q9BV86 whole entry, looked up): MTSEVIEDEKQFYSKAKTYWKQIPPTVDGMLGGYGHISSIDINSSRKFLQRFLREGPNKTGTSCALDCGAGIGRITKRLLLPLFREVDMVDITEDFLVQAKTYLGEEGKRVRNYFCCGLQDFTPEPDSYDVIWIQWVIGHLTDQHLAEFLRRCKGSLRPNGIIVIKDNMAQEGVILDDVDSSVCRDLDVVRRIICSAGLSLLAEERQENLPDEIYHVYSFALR
# HTT-AS act: activates huntingtin-antisense promoter activity. Potency, µM (top dose mostly 57.5 µM), most hits filed as activators. hit rate 0.24% among 48,000. HEK293 HTT-AS promoter firefly luciferase reporter, 24 h; response scale: percent change from vehicle, -100% = no light; also: nearly all actives have a fitted effect of over 55% in size
#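 HEK293 cells carrying firefly luciferase reporters were seeded at 2,500 per well in Opti-MEM and cultured for 24 h. They were then treated with compounds at up to 57.5 uM final for 24 h at 37 degrees C before Dual-Glo luminescence readout.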
# HTT promoter inh: inhibits huntingtin promoter activity | HEK293 HTT promoter firefly luciferase reporter, 24 h | Potency, µM (doses to about 57.5 µM), usual class: inhibitors | hit rate 0.93% among 48,000; also: nearly all actives have a fitted effect of over 50% in size
#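 Firefly luciferase signal from promoter-reporter HEK293 cells was scaled between vehicle (0%) and zero RLU (-100%). Compounds were tested at final concentrations of up to 57.5 uM over 24 h at 37 degrees C. PTC124 at 50 uM final served as control inhibitor.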
# DYRK1A inh: inhibitors of human DYRK1A kinase. shares compounds with NTMT1 inh. recombinant DYRK1A, Kinase-Glo ATP depletion luminescence. Potency, µM (doses to about 76.9 µM), hits mostly inhibitors. hit rate 80% among 100. AID 2705
# CLK4 KinaseGlo: CLK4 kinase inhibition, SAR round 2. Potency, µM (titrated, usually from 76.9 µM), usual class: inhibitors. AID 493204. recombinant Clk4, Kinase-Glo ATP luminescence, 4.5 h. hit rate 90% among 90. shares compounds with NTMT1 inh
# NNMT inh: human NNMT inhibition, NTMT1 counter-screen; shares compounds with NTMT1 inh; NNMT MTase-Glo luminescence, SAH detection; Potency, µM (titrated, usually from 57.1 µM), usual class: inhibitors; hit rate 10% among 120
# Target sequence (P40261 whole entry, looked up): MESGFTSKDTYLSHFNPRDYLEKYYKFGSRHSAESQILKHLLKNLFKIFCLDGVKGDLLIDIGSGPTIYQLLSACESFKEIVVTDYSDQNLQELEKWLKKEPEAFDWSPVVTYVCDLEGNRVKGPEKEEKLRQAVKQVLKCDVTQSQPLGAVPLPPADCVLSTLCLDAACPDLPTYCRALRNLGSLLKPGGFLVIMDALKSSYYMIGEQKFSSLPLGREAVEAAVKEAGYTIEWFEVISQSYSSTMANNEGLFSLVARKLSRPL
# Numbers stand for hits; - = inactive; ? = inconclusive; . = no result shown; ! = not confirmed by another sample; [ ] = another dose, or the depositor's remark. The sample as a whole holds a higher share of hits than the screen did. Calls follow the shape of the dose curve; as a rule, active = well fitted curve in the direction sought with a large enough effect; inconclusive = small, poorly fitted or top-dose-only effect, or another doubt; inactive = no such curve, though single readings can be large; an effect the other way counts as inactive or inconclusive.
SMILES,NTMT1 inh,HTT-AS act,HTT promoter inh,others
Cc1ccc(NCc2cccn2-c2nnc(N3CCC(C(=O)NC(C)C)CC3)s2)cc1,89µM,-,?,
CCc1ccc(CCOc2ccc(CC3SC(=O)NC3=O)cc2)nc1 (stereo not given),32µM!,-,-,
COc1cccc(Nc2ncc3nc(-c4cn(C)c5ccccc45)c(=O)n(CCC#N)c3n2)c1,.,.,.,CLK4 KinaseGlo=?
C=C1C(=O)OC2/C=C(\C)CC/C=C(\C=O)C(OC)C(OC(=O)C(C)CC)C12 (stereo not given),-,.,.,
CC(=O)OC1CC2C3(C)CCC(OC(=O)CC(=O)O)C(C)(C)C3CCC2(C)C2(C)CCC(C3(C)CCC(=O)O3)C12 (stereo not given),-,.,.,
COc1ccc(N2CCN(C(=O)Nc3ccccc3Cl)CC2)cc1,?,-,-,
CC(=O)c1cccc(Nc2nc(-c3ccccc3Cl)nc3ccccc23)c1,-,-,-,
CC(C)(C)OC(=O)NCCOCCOCCOc1cccc(-n2ncc3c2CCCC3NC(=O)c2ccccn2)c1 (stereo not given),-,.,.,
c1cncc(CNc2ncnc3ccc(-c4ccoc4)cc23)c1,-,.,.,
Cc1nc(NCc2ccc(-c3cccnc3)cc2)c2ccccc2n1,-,.,.,
N#C/C(=C\c1ccc(-c2cc(Cl)ccc2Cl)o1)C(=O)Nc1ccccc1C(=O)O,10µM,-,-,
O=C(Nc1ncc(SCCN2CCCC2)s1)C1(c2ccc(S(=O)(=O)C3CC3)cc2)CC1C1CCCCC1 (stereo not given),-,.,.,
CC1CCC(=O)CC(SCC(O)C(=O)O)CCC(=O)O1 (stereo not given),-,.,.,
CN(C)/C(N)=N/C(=N)N,-,.,.,
CC(C)Cn1c(-c2ccc(S(=O)(=O)N3CCCC3)cc2)csc1=Nc1ccccc1,-,-,?,
c1c[nH]c(CNc2ncnc3ccc(-c4ccoc4)cc23)n1,-,.,.,DYRK1A inh=9.2µM
Cc1nc(-c2ccc(Cl)cc2)sc1CCNC(=O)Cc1ccc(F)cc1,-,-,32µM,
COc1ccc(CNC(=O)CSCc2cnn(-c3ccccc3)c2-n2cccc2)cc1OC,-,-,?,
CCn1c(=O)c(-c2ccn[nH]2)cc2c(C)nc(N)nc21,-,.,.,NNMT inh=-
Cc1cccc(CNc2ncnc3ccc(-c4ccc5c(c4)OCCO5)cc23)c1,-,.,.,
CCC1C(=O)N(C)c2cnc(Nc3ccc(C(=O)NC4CCN(C)CC4)cc3OC)nc2N1C1CCCC1 (stereo not given),13µM,.,.,NNMT inh=?
COc1cc2c(=O)n(CCc3ccccc3)c(=O)n(CC(=O)Nc3ccccc3)c2cc1OC,79µM,-,-,
CCOC(=O)c1ccoc1-c1ccc2ncnc(NCc3ncc[nH]3)c2c1,-,.,.,DYRK1A inh=?
COc1ccc(CNC(=O)c2cnn(-c3ccc(C)cc3)c2-n2cccc2)cc1OC,-,-,16µM,
COc1cc(CCc2cc(NC(=O)c3ccc(N4CC(C)NC(C)C4)cc3)n[nH]2)cc(OC)c1 (stereo not given),-,.,.,
SMILES,NTMT1 inh,HTT-AS act,HTT promoter inh,others
N[C@@H](CC(=O)N1CCn2c(nnc2C(F)(F)F)C1)Cc1[nH]nc2c(F)c(F)ccc12,-,.,.,
Cc1cc(N2CCC(C)CC2)nc2ccc(NC(=O)CCC(=O)N3CCN(c4cccc(C(F)(F)F)c4)CC3)cc12,-,-,?,
CC1OC(OC2C(O)C(OC3CCC4(C)C(CCC5(C)C4CC=C4C6CC(C)(COC7OC(CO)C(O)C(O)C7O)CC(O)C6(C)CCC45C)C3(C)C)OC(C(=O)O)C2O)C(O)C(O)C1OC1OCC(O)C(O)C1O (stereo not given),-[12.6 µM],.,.,
COc1cc(O)c(C(CC(=O)N2CCCC(C(F)(F)F)C2)c2ccc3c(c2)OCO3)c(OC)c1 (stereo not given),-,.,.,
Cc1cccc(CNc2ncnc3ccc(-c4cccc(C)c4)cc23)c1,-,.,.,
Oc1cccc2cc(N3CCCC3)cnc12,-,.,.,
O=C(c1ccccc1)c1ccccc1NC(=O)c1ccccc1C(=O)O,-,-,-,
CC(C)(C)OC(=O)N1CCN(c2ccc(NCc3cnc(-c4ccc(C#N)cc4)s3)cc2)CC1,-,.,.,
Cc1ccc(CNc2ncnc3ccc(-c4ccoc4C)cc23)o1,?,.,.,DYRK1A inh=4.6µM
Cc1ccnc(NC(=O)C(C)c2cccc(C(=O)c3ccccc3)c2)c1 (stereo not given),-,.,.,
COc1ccc(-c2cn3nc(N4CCCC(C(=O)Nc5ccc(Cl)cc5C)C4)sc3n2)cc1 (stereo not given),-,-,-,
Cc1cccc(-c2noc(-c3ccc(N4CCCC4)c([N+](=O)[O-])c3)n2)c1,?,-,?,
Cc1cccc(NC(=O)Cn2c(=O)n(CCc3ccccc3)c(=O)c3ccccc32)c1,-,-,-,
Fc1cccc(CNc2nc(-c3ccccc3C(F)(F)F)nc3ccccc23)c1,-,.,.,
O=C(NCc1cccc(Cl)c1)C1CCN(c2nn3cc(-c4ccc(F)cc4)nc3s2)CC1,-,-,-,
COc1cccc(Nc2ncc3ncc(=O)n(C)c3n2)c1,.,.,.,CLK4 KinaseGlo=0.92µM
CC(C)NCCCn1c(Sc2cc(Cl)cc(Cl)c2)nc2c(N)ncnc21,-,.,.,
Cc1occc1-c1ccc2ncnc(NCc3ncc[nH]3)c2c1,-,.,.,DYRK1A inh=2.3µM
Cc1ccc(CN(C)c2ncnc3ccc(-c4ccc(CO)n4C)cc23)o1,.,.,.,CLK4 KinaseGlo=23µM
CC(C)c1ccccc1-c1ncc(F)c(NCC2CCN(c3cnccn3)C2)n1 (stereo not given),-,.,.,
C=C(CO)C12OC1C1(C)C(=CC2=O)C(O)C(O)CC1C (stereo not given),-,.,.,
CCN(Cc1sccc1C)c1ncnc2ccc(-c3ccc4c(c3)OCO4)cc12,?,.,.,DYRK1A inh=1.2µM
O=C(O)c1ccc2c(c1)nc(Nc1cccc(Cl)c1)c1ccncc12,14µM!,-,?,NNMT inh=?
CS(=O)(=O)c1ccc([C@@H](CC2CCCC2)C(=O)Nc2cnccn2)cc1Cl,-,.,.,
CN(CC1CCCO1)c1ncnc2ccc(-c3ccc4c(c3)OCO4)cc12 (stereo not given),-,.,.,CLK4 KinaseGlo=0.058µM
SMILES,NTMT1 inh,HTT-AS act,HTT promoter inh,others
CCCCNC(=O)c1cc2n(n1)CCCN(Cc1ccc(C)cc1)C2=O,-,-,-,
COc1ccc(S(=O)(=O)N(C(C)=O)c2ccccc2/C=C/c2cc[n+]([O-])cc2)cc1,-,.,.,
Cn1sc(=O)n(Cc2ccccc2)c1=O,7.9µM,.,.,NNMT inh=1.6µM
FC(F)(F)c1ccccc1-c1nc(NCC#Cc2cccnc2)c2ccccc2n1,-,.,.,
CCOC(=O)N[C@@H]1CC[C@@H]2[C@@H](C1)C[C@H]1C(=O)O[C@H](C)[C@H]1[C@H]2/C=C/c1ccc(-c2cccc(F)c2)cn1,-,.,.,
CS(=O)(=O)c1ccc([C@@H](CC2CCCC2)C(=O)Nc2nccs2)cc1,-,.,.,
CCCCc1ccc(C(=O)Nc2cc(-c3ccc(Cl)cc3)nn2-c2ccc(Cl)cc2)cc1,-,.,.,
C[C@@H]1O[C@@H](O[C@H]2[C@H](O)[C@@H](C(=O)O)O[C@@H](O[C@H]3CC[C@@]4(C)C(CC[C@]5(C)C4CC=C4C6CC(C)(C)CC[C@]6(C(=O)O)CC[C@]45C)C3(C)C)[C@@H]2O[C@@H]2O[C@H](CO)[C@@H](O)[C@H](O)[C@H]2O)[C@H](O)[C@H](O)[C@H]1O (stereo not given in full),-[12.6 µM],.,.,
Oc1cccc(Nc2ccnc3cc(-c4cccc(CN5CCOCC5)c4)sc23)c1,-,.,.,
